This note sets out measurements from the supplement of paper PMC11732987, “Enantioselective OTUD7B fragment discovery through chemoproteomics screening and high-throughput optimisation” (Communications Chemistry, 2025).

Holding throughout (assay): log2 ratio of Biotin-Ahx-Ub-VS probe labelling (fragment/DMSO); higher = less target engagement (more negative = stronger competition), active = hit call of the paper (q ≤ 0.05, log2 ratio ≤ -1)
Settings in all cases: compound concentration: 200 uM; treatment time: 3 h

For one assay, the target named is T1, OTUD6B (UniProt Q8N6M0).
T1 sequence (whole entry): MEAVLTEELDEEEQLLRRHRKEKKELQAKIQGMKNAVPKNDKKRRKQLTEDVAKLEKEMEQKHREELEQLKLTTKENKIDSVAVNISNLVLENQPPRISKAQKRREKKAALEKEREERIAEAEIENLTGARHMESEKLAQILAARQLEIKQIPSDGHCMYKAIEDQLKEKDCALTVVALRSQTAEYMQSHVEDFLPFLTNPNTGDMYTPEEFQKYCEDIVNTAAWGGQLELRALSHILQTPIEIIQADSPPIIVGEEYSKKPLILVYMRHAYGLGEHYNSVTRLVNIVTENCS
The essentials: (§1)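 Labelled DUBs were enriched with NeutrAvidin, digested with LysC and trypsin, and run by diaPASEF LC-MS/MS. The labelling used Biotin-Ahx-Ub-VS at 0.5 µM final for 1 h on HEK293T lysate (495 µg per sample) previously treated in triplicate with fragment at 200 µM or vehicle for 3 h. Values are average log2 fragment/vehicle ratios by unpaired t-test on global-median-normalised Spectronaut quantities of proteins with ≥2 unique peptides.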

Another assay addresses T2, OTUD7B (UniProt Q6GQQ9).
T2 sequence (whole entry): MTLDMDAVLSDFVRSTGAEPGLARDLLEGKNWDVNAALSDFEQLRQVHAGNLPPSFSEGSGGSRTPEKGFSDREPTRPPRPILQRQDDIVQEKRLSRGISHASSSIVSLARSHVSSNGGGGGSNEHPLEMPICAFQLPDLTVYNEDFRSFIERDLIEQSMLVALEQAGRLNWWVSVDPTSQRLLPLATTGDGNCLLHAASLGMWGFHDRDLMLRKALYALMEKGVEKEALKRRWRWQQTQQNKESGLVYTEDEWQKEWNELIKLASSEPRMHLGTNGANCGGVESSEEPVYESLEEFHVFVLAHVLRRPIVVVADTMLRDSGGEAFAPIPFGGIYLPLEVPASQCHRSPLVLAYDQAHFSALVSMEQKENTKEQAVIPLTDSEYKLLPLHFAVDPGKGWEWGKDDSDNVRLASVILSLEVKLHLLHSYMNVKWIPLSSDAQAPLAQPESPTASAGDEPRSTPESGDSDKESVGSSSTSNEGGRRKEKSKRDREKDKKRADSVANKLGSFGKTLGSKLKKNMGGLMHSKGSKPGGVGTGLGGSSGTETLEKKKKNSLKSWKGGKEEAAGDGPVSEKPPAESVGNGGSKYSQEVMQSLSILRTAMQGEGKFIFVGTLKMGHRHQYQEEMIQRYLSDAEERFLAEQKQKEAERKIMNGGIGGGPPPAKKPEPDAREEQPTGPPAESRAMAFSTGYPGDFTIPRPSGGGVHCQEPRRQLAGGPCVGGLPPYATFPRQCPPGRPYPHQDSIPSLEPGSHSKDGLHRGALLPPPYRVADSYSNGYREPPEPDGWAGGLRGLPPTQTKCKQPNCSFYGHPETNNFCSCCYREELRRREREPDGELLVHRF
The procedure, abridged: as §1

For a further assay, the target named is PRPF8 (UniProt Q6P2Q9). The procedure, abridged:
as §1

The next assay deals with T3, PSMD7 (UniProt P51665).
T3 sequence (whole entry): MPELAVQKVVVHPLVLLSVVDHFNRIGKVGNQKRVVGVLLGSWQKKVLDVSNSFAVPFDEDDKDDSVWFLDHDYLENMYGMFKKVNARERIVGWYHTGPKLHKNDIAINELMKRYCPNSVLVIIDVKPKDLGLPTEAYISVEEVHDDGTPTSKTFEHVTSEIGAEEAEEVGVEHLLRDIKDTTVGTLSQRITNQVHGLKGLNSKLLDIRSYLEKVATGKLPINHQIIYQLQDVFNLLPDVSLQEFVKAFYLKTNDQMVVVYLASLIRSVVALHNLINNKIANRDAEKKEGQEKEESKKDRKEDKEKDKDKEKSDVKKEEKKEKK
The procedure, abridged:
as §1

The target in a further assay is UCHL1 (UniProt P09936). The essentials: as §1
Chain of UCHL1 (P09936 whole entry, looked up): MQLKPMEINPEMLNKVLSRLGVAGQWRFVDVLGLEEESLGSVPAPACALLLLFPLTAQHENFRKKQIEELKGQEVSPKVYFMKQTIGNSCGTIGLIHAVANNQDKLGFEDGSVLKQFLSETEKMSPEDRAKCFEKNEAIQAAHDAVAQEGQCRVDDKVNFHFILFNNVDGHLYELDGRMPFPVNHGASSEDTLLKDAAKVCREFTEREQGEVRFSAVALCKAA
The target in another assay is T4, UCHL3 (UniProt P15374).
T4 sequence (whole entry): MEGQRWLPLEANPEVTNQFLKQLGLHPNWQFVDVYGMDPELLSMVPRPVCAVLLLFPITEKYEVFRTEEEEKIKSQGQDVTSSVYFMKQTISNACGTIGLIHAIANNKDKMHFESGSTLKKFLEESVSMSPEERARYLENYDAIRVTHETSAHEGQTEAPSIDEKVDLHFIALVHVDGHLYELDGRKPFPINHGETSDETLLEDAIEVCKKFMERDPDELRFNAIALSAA
The procedure, abridged: as §1

In a further assay the target is T5, UCHL5 (UniProt Q9Y5K5).
T5 sequence (whole entry): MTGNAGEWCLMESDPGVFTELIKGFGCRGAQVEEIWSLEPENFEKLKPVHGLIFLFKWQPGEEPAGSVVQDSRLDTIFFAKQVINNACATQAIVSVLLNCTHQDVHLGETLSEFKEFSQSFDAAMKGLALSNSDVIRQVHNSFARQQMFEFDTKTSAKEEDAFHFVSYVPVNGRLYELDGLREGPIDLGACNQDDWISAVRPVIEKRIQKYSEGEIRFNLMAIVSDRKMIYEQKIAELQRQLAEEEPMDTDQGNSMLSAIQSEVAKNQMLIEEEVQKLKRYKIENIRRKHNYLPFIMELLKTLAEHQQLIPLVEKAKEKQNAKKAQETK
The procedure, abridged:
as §1

The target in another assay is USP10 (UniProt Q14694). The essentials: as §1
Chain of USP10 (Q14694 whole entry): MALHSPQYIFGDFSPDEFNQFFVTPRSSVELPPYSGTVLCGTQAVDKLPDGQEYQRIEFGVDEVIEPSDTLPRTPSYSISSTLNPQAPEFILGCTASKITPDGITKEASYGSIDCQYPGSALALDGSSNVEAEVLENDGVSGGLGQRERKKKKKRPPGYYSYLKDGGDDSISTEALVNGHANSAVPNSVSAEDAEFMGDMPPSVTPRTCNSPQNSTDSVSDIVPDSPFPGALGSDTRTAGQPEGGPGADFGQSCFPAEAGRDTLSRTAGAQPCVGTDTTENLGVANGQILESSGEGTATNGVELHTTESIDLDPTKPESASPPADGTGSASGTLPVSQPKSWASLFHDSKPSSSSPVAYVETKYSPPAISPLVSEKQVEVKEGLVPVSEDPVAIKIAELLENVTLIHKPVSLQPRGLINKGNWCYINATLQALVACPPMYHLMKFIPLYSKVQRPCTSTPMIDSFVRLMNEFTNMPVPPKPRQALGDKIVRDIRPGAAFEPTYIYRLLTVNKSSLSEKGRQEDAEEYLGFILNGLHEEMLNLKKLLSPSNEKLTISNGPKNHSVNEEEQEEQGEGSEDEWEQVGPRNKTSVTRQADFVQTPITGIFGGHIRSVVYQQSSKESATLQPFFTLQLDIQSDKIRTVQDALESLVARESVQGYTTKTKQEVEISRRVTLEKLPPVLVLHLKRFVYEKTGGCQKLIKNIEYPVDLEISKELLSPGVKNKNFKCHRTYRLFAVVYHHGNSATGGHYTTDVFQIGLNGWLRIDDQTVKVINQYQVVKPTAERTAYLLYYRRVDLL
A further assay addresses T6, USP15 (UniProt Q9Y4E8).
T6 sequence (whole entry): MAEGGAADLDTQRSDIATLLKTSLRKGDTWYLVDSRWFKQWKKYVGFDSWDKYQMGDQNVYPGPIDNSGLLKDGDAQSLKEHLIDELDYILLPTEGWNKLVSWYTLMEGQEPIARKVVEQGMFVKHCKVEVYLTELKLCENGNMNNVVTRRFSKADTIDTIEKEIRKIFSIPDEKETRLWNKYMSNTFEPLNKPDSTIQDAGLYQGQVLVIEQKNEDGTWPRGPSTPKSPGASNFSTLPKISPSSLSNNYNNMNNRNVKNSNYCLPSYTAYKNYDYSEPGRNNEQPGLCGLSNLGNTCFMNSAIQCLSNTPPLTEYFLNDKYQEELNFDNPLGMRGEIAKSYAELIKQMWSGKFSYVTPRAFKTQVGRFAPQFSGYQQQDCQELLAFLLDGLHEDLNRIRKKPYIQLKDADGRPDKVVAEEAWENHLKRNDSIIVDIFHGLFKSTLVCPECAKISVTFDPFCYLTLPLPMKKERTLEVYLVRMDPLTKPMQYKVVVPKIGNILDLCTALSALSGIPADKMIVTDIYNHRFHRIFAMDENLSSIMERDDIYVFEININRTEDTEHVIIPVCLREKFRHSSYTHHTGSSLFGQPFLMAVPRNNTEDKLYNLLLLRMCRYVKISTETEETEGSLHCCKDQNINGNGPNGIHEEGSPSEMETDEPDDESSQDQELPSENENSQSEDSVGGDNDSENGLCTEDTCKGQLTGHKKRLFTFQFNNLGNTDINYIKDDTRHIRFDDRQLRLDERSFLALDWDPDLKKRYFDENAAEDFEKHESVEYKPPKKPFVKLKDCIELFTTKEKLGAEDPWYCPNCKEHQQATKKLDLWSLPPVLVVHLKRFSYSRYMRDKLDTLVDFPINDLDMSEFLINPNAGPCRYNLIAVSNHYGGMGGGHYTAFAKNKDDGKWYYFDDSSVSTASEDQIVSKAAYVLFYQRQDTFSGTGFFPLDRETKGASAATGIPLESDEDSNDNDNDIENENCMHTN
The essentials:
as §1

Unmarked numbers belong to inactive results.

Turning to `O=C(CCl)N1CCC(C(=O)N2CCCCCC2)CC1`, the “log2 ratio of Biotin-Ahx-Ub-VS probe labelling” value in the assay with OTUD6B was 0.0239; with OTUD7B, -0.19; with PRPF8, 0.0601; in the assay with PSMD7 it was -0.0463; in the assay with UCHL1, -1.19 (active); in the assay with UCHL3, 0.241. Moreover, the “log2 ratio of Biotin-Ahx-Ub-VS probe labelling” value was -0.191 in the assay with UCHL5, -0.0405 with USP10 and -0.115 with USP15.
